Hit rate of the full screen: of about 350,000 compounds, about 6,000 (1.7%) were called active. Not shown: some 5% with an inconclusive outcome. Rule as the data show it: active = CPE inhibition above about 20% (passing the limit was not always enough); inconclusive = no clear call, values can overlap the other calls; tested in BHK-21 cells. Shown is part of a subset that was picked to be rich in actives.
Experiment: inhibitors of DENV2 cytopathic effect, primary screen, cell-based, plate reader, single concentration (AID 651640);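 also: 0% = median of neutral control wells and 100% = median of positive control wells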
Conditions: DENV2-infected cells, cytopathic effect rescue, at 9.99 µM, active compounds read high

CPE inhibition, inactive:
C[C@@H]1CCCCO[C@@H](CN(C)S(=O)(=O)c2cn(C)cn2)[C@H](C)CN([C@H](C)CO)C(=O)c2cc(NS(=O)(=O)c3ccc(Cl)cc3)ccc2O1 3.2%
CCCCN1C(=O)C(=O)N(CC(=O)Nc2cccc(C(C)=O)c2)C1=O -4.58%
C[C@H]1CN([C@@H](C)CO)C(=O)c2cccc(NC(=O)c3cnccn3)c2O[C@@H]1CN(C)Cc1ccc(Oc2ccccc2)cc1 2.15%
Cc1cccc(C)c1OCCN1CCOCC1 5.93%
CNC(=O)C[C@H]1CC[C@H]2[C@@H](COc3ccc(NS(=O)(=O)c4ccc(F)cc4)cc3C(=O)N2C)O1 -4.93%
O=C(C[C@H]1C[C@@H]2c3cc(NC(=O)CC4CC4)ccc3O[C@@H]2[C@@H](CO)O1)NCc1cc(F)ccc1F -1.05%
CC(C)C[C@@H](COCc1ccc(Cl)cc1)N1CCN(C(=O)c2ccc(Cl)cc2Cl)CCC1=O -4.03%
CO[C@@H]1CN(C)C(=O)c2cc(NC(C)=O)ccc2OC[C@H](C)N(C(=O)Cc2ccccn2)C[C@@H]1C -0.178%
CCOC(=O)[C@]12CCCC=C1N(Cc1ccc3c(c1)OCO3)C(=O)[C@H](CC(=O)N1CCN(C(=O)c3ccco3)CC1)C2 -2.94%
O=C(C[C@H]1C=C[C@H](NC(=O)c2cccc(F)c2)[C@@H](CO)O1)NCc1ccc(Oc2ccccc2)cc1 -9.22%
COc1ccc(NC(=O)Nc2ccc3c(c2)C(=O)N([C@@H](C)CO)C[C@@H](C)[C@@H](CN(C)Cc2ccncc2)OCCCC[C@@H](C)O3)cc1 -9.1%
COc1cccc(S(=O)(=O)N2CC3(CCN(C)CC3)c3c(n(C)c4cc(OC)ccc34)[C@H]2CO)c1 3.74%
C[C@@H]1CCCCO[C@@H](CN(C)S(=O)(=O)c2cn(C)cn2)[C@H](C)CN([C@H](C)CO)C(=O)c2cc(NC(=O)NC3CCCCC3)ccc2O1 5.41%
CCNc1ccc(C(=O)OCC(=O)N2c3ccccc3NC(=O)C2(C)C)cc1[N+](=O)[O-] -0.27%
CN(C)CCCNC(=O)C[C@@H]1C=C[C@H](NC(=O)c2ccccc2F)[C@H](CO)O1 -4.33%
CCC(=O)N1CCC2(CC1)CN(Cc1cccc(OC)c1)[C@@H](CO)c1[nH]c3cc(OC)ccc3c12 -4.07%
O=C(C1CCCC1)N1CC2(C1)[C@H](c1ccccc1)[C@H](CO)N2CCC(F)(F)F -9.33%
C[C@@H]1CN([C@H](C)CO)C(=O)Cc2cc(NC(=O)Cc3ccccc3)ccc2O[C@H]1CN(C)S(=O)(=O)c1cccs1 1.69%
COc1ccc(C2=NOC(Cn3nc(C(=O)NCc4ccc5c(c4)OCO5)cc3-c3ccccc3)C2)cc1 (configuration not stated) 10.2%
O=C(C[C@@H]1CC[C@H](NS(=O)(=O)c2ccc(F)cc2)[C@@H](CO)O1)NCc1ccccc1F 1.66%
C[C@H](CO)N1C[C@H](C)[C@H](CN(C)C(=O)Nc2cccc(Cl)c2Cl)OCc2ccccc2-c2ccccc2C1=O -3.92%
O=C(C[C@H]1CC[C@H]2[C@@H](COC[C@@H](O)CN2Cc2ccccc2)O1)N[C@@H]1CCN(Cc2ccccc2)C1 17.9%
CC(C)CC#Cc1ccc([C@H]2[C@H]3CN(C(=O)c4cnccn4)CC(=O)N3[C@H]2CO)cc1 6.05%
COc1ccc(NC(=O)Nc2ccc3c(c2)C(=O)N([C@@H](C)CO)C[C@@H](C)[C@@H](CN(C)C(=O)CCCN(C)C)OCCCC[C@@H](C)O3)cc1 -1%
CCCC#Cc1ccc([C@H]2[C@H]3CN(Cc4cncnc4)CCCCN3[C@H]2CO)cc1 -10.9%
CO[C@@H]1CN(C)C(=O)c2ccc(NS(=O)(=O)c3cn(C)cn3)cc2OC[C@H](C)N(CCC(F)(F)F)C[C@@H]1C -5.08%
Cc1cccc(-c2ccc([C@H]3[C@H](CO)N4CCCCN(S(=O)(=O)c5cn(C)cn5)C[C@@H]34)cc2)c1 -11.9%
C[C@H](CO)N1C[C@H](C)[C@H](CN(C)S(=O)(=O)c2cn(C)cn2)Oc2ccc(N(C)C)cc2C1=O 6.45%
COc1ccccc1NC(=O)N[C@H]1CC[C@@H](CC(=O)N[C@@H](C)c2ccccc2)O[C@H]1CO 3.47%
C[C@@H]1CN([C@H](C)CO)S(=O)(=O)c2ccc(C#C[C@@H](C)O)cc2O[C@H]1CN(C)C(=O)CC1CC1 -1.93%
O=C(C[C@H]1CC[C@H]2[C@@H](COC[C@@H](O)CN2Cc2nccs2)O1)NCc1ccccc1Cl -3.47%
Cc1noc(C)c1NC(=O)N(C)C[C@@H]1Oc2ccc(NC(=O)Nc3cccc4ccccc34)cc2CC(=O)N([C@@H](C)CO)C[C@H]1C 3.02%
CC(=O)N1C[C@@H]2[C@H](c3ccccc31)[C@H](CO)N2Cc1ccc(Cl)cc1 16.8%
C[C@@H]1CN([C@H](C)CO)C(=O)c2cc(NC(=O)Cc3ccccc3)ccc2O[C@H]1CN(C)S(=O)(=O)c1cn(C)cn1 0.292%
C/C=C/c1ccc([C@@H]2[C@@H](CO)N(C(C)=O)[C@H]2CN(C)C(=O)CN(C)C)cc1 8.38%
COc1ccc(CNC(=O)C2CCCC2)cc1 -2.88%
CC(C)(C)[S@@](=O)N1Cc2cc(C(=O)N3CCCCC3)nc(-c3cccc(-c4cccc(C#N)c4)c3)c2[C@H]1CCO -1%
C[C@@H]1CN([C@H](C)CO)C(=O)c2cc(C#CC3CCCC3)cnc2O[C@@H]1CN(C)C(=O)C1CCC1 0.319%
COc1ccccc1-c1sc2ccccc2c1C#CC1(O)CCCCC1 -3.75%
COc1ccc(-c2cc(NC=O)c3ncc(-c4ccccc4)n3c2)cc1OC 8.91%
C[C@@H]1CN([C@@H](C)CO)C(=O)c2cc(NC(=O)Nc3ccc4c(c3)OCO4)ccc2O[C@@H](C)CCCCO[C@@H]1CN(C)C(=O)Nc1ccc2c(c1)OCO2 0.286%
O=S(=O)(Cc1ccccc1)N1CCCCN2[C@@H](CO)[C@@H](c3ccc(-c4ccc(F)cc4)cc3)[C@@H]2C1 -23%
Cc1ccc(-n2nc3c(c2NC(=O)CCC2CCCCC2)CS(=O)C3)cc1 (configuration not stated) -3.75%
COc1ccccc1NC(=O)N[C@H]1CC[C@@H](CC(=O)NCc2ccc(Cl)c(Cl)c2)O[C@H]1CO -2.11%
CO[C@H]1CN(C)C(=O)c2cc(NC(=O)C3CC3)ccc2OC[C@@H](C)NC[C@H]1C -4.67%
COc1ccc(/C(C)=N/NC(=O)CCC(=O)Nc2ccc(Cl)cc2Cl)c(OC)c1 -1.9%
CO[C@H](CN(C)S(=O)(=O)c1ccc(C)cc1)[C@@H](C)CN(Cc1ccccc1Cl)[C@@H](C)CO -6.58%
C[C@@H](O)C#Cc1ccc([C@@H]2[C@H]3CN(C(=O)c4ccc5c(c4)OCO5)CCCCN3[C@H]2CO)cc1 2.09%
C[C@@H]1CN([C@H](C)CO)C(=O)Cc2cc(NC(=O)C3CC3)ccc2O[C@H]1CN(C)Cc1ccc(Cl)c(Cl)c1 -2.59%
COc1ccc(S(=O)(=O)N(C)C[C@H]2OCCCC[C@H](C)Oc3ccc(NS(=O)(=O)c4c(C)noc4C)cc3C(=O)N([C@@H](C)CO)C[C@@H]2C)cc1 -3.17%
C[C@@H]1CN([C@@H](C)CO)C(=O)Cc2cc(NC(=O)CCN3CCOCC3)ccc2O[C@@H]1CN(C)CC1CC1 -11.7%
O=C(OCC(=O)N1CCOCC1)c1ccc(N2CCOCC2)c([N+](=O)[O-])c1 2.84%
COc1ccc(CCNC2=CC(=O)CC(C)(C)C2)cc1 16.6%

CPE inhibition, active:
Cc1ccc(-c2ccc(CN3C(C(C)C)C(=O)N(Cc4cn(CCC5OCCCO5)nn4)CCS3(=O)=O)cc2)cc1 (configuration not stated) 102%
COc1ccc(S(=O)(=O)Nc2ccc3c(c2)CC(=O)N([C@@H](C)CO)C[C@@H](C)[C@@H](CN(C)C(=O)Nc2c(C)noc2C)O3)cc1 29.8%
C[C@@H](O)C#Cc1ccc([C@H]2[C@H](CO)N3CCCCN(C(=O)c4ccc(F)cc4)C[C@@H]23)cc1 22.8%
O=C(C[C@H]1CC[C@H]2[C@@H](COC[C@@H](O)CN2C(=O)c2ccc3c(c2)OCO3)O1)NC1Cc2ccccc2C1 32.6%
CCCC#Cc1ccc([C@H]2[C@@H](CO)N(C(=O)C3CC3)[C@H]2C#N)cc1 39.4%
Cc1ccc(S(=O)(=O)N2[C@@H](c3cccc(Cl)c3)C(C(=O)O)=CC[C@H]2c2ccc(Cl)c(Cl)c2)cc1 40%
O=C1CC2(CCN(C(=O)COc3ccc(F)cc3)CC2)Oc2ccccc21 29.9%
COCCNC(=O)CSc1nc(N)c(NC(=O)c2ccco2)c(=O)[nH]1 96.9%
Cc1noc(C)c1NC(=O)N(C)C[C@@H]1Oc2c(NC(=O)CCCCCC(=O)Nc3ccccc3N)cccc2C(=O)N([C@H](C)CO)C[C@@H]1C 57.6%
COc1ccc(C2CC(c3cccs3)=NN2C(=O)CCC(=O)O)cc1OC (configuration not stated) 36.9%
CCOC(=O)[C@]12CCC=C1N(Cc1ccccc1)C(=O)[C@H](CC(=O)N1CCCC1)C2 29.8%
CC(=O)c1c(N2CCN(c3ccc(F)cc3)CC2)nc(=S)n(-c2ccccc2)c1C 46.2%
C/C=C/c1ccc([C@@H]2[C@H](CO)N(CC3CCOCC3)C23CN(S(=O)(=O)CC)C3)cc1 73.3%
Cc1ccc([C@@H]2CC=C(C(=O)O)[C@H](c3cccc(Cl)c3)N2S(=O)(=O)c2ccc(C)cc2)cc1 42.3%
